Molecules are shown by their SMILES. Where two headings read alike, the source gives them in different places.

Parameters in all cases: species or system human, MV4-11 + K-562 + COLO205 + SK-N-BE2 + OVCAR-8
The test system of assay [1] is FLT3. The conditions noted are these: read-out: apparent Kd, n = 1.
Assay [2] concerns RIPK3. The conditions noted are these: read-out: apparent Kd; compound concentrations: 100 nM and 1000 nM (sheet 'Samples'), CATDS: 0.17836354308348701; n = 1.
In assay [3] the test system is STK26. The conditions noted are these: read-out: apparent Kd; compound concentrations: 100 nM and 1000 nM (sheet 'Samples'), CATDS: 0.187537130117577; n = 1.
Assay [4] concerns TTK. The conditions noted are these: read-out: apparent Kd, compound concentrations: 100 nM and 1000 nM (sheet 'Samples'), n = 1.
Assay [5] relates to TTN. To be noted: read-out: apparent Kd, compound concentrations: 100 nM and 1000 nM (sheet 'Samples'), n = 1.
For assay [6], the system named is GSK3A. The conditions noted are these: read-out: apparent Kd; compound concentrations:100 nM and 1000 nM (sheet 'Samples'); n = 1.
Assay [7] deals with GSK3B. The conditions noted are these: read-out: apparent Kd; compound concentrations: 100 nM and 1000 nM (sheet 'Samples'), CATDS: 0.16764618066406201; n = 1.
Assay [8] relates to MAP2K2. To be noted: read-out: apparent Kd; compound concentrations:100 nM and 1000 nM (sheet 'Samples'); n = 1.
Assay [9] has as its system RIOK2. The conditions noted are these: read-out: apparent Kd; compound concentrations:100 nM and 1000 nM (sheet 'Samples'); n = 1.
Assay [10] concerns TGFBR2. To be noted: read-out: apparent Kd; compound concentrations:100 nM and 1000 nM (sheet 'Samples'); n = 1.
In assay [11] the test system is FLT4. To be noted: read-out: apparent Kd; compound concentrations:100 nM and 1000 nM (sheet 'Samples'); n = 1.
Assay [12] has as its system MAP3K1. To be noted: read-out: apparent Kd; compound concentrations:100 nM and 1000 nM (sheet 'Samples'); n = 1.
Assay [13] concerns MAP4K5. To be noted: read-out: apparent Kd; compound concentrations:100 nM and 1000 nM (sheet 'Samples'); n = 1.
For assay [14], the system named is NUAK1. To be noted: read-out: apparent Kd; compound concentrations:100 nM and 1000 nM (sheet 'Samples'); n = 1.
Assay [15] has as its system NUAK2. The conditions noted are these: read-out: apparent Kd; compound concentrations:100 nM and 1000 nM (sheet 'Samples'); n = 1.
Assay [16] concerns SLK. To be noted: read-out: apparent Kd; compound concentrations:100 nM and 1000 nM (sheet 'Samples'); n = 1.
The subject of assay [17] is STK10. The conditions noted are these: read-out: apparent Kd; compound concentrations:100 nM and 1000 nM (sheet 'Samples'); n = 1.
For assay [18], the system named is MYLK3. The conditions noted are these: read-out: apparent Kd, n = 1.
Assay [19] deals with TNIK. The conditions noted are these: read-out: apparent Kd, n = 1.
Assay [20] concerns FN3KRP. The conditions noted are these: read-out: apparent Kd, compound concentrations: 100 nM and 1000 nM (sheet 'Samples'), n = 1.
For assay [21], the system named is FER. The conditions noted are these: read-out: apparent Kd; compound concentrations: 100 nM and 1000 nM (sheet 'Samples'), CATDS: 0.23966612691904199; n = 1.
The test system of assay [22] is IGF1R. To be noted: read-out: apparent Kd; compound concentrations: 100 nM and 1000 nM (sheet 'Samples'), CATDS: 0.234502945323845; n = 1.
The subject of assay [23] is INSR. To be noted: read-out: apparent Kd; compound concentrations: 100 nM and 1000 nM (sheet 'Samples'), CATDS: 0.33480579514984299; n = 1.
Assay [24] has as its system JAK2. The conditions noted are these: read-out: apparent Kd; compound concentrations: 100 nM and 1000 nM (sheet 'Samples'), CATDS: 0.21851313363519401; n = 1.
Assay [25] relates to MAPK10. The conditions noted are these: read-out: apparent Kd; compound concentrations: 100 nM and 1000 nM (sheet 'Samples'), CATDS: 0.114459990523153; n = 1.
Assay [26] concerns MAPK11. To be noted: read-out: apparent Kd; compound concentrations: 100 nM and 1000 nM (sheet 'Samples'), CATDS: 0.104421690058707; n = 1.
Assay [27] deals with MAPK14. To be noted: read-out: apparent Kd; compound concentrations: 100 nM and 1000 nM (sheet 'Samples'), CATDS: 0.43214609476913801; n = 1.
Assay [28] deals with MAPK9. The conditions noted are these: read-out: apparent Kd; compound concentrations: 100 nM and 1000 nM (sheet 'Samples'), CATDS: 0.13499142741698; n = 1.
Assay [29] deals with MAPKAPK2. The conditions noted are these: read-out: apparent Kd; compound concentrations: 100 nM and 1000 nM (sheet 'Samples'), CATDS: 0.49442009217898503; n = 1.
Assay [30] deals with PIP4K2C. The conditions noted are these: read-out: apparent Kd; compound concentrations: 100 nM and 1000 nM (sheet 'Samples'), CATDS: 0.103791319343203; n = 1.
The mark [31] stands for this setting: compound concentrations: 100 nM and 1000 nM (sheet 'Samples'), CATDS: 1.
The mark [32] stands for this setting: compound concentrations:100 nM and 1000 nM (sheet 'Samples').

With `Cc1ccc2c(c1)/C(=N/Nc1ccc(S(N)(=O)=O)cc1)C(=O)N2` [GW275944X], the potency estimated from few doses is 809 nM in assay [1] (compound concentrations: 100 nM and 1000 nM (sheet 'Samples'), CATDS: 0.260396984763757); 1700 nM in assay [2]; 1520 nM in [3]; 2270 nM in assay [4] (CATDS: 0.15958246539429699); 851 nM in assay [5] (CATDS: 0.25287309010543901).

For `Cl.N#Cc1cccc(Nc2ncc(-c3ccccc3)o2)c1` [GW627834A], the potency estimated from few doses in [1] (setting [31]) was 344 nM.

For `c1ccc(Nc2ncc(-c3ccccc3)o2)cc1` [GW549390X], the potency estimated from few doses in [1] (compound concentrations: 100 nM and 1000 nM (sheet 'Samples'), CATDS: 0.74599434863178504) was 273 nM; in assay [5] (CATDS: 0.37600950025420299), 1330 nM.

On to `CC(C)c1ccc(Nc2nccc(-c3cnn4ncccc34)n2)cc1` [GW805758X], for which the potency estimated from few doses was 1170 nM in assay [1] (setting [32]); 888 nM in assay [6]; 1460 nM in [7]; 2020 nM in assay [8]; 1700 nM in assay [9]; 2000 nM in assay [10].

Turning to `Cl.NS(=O)(=O)c1cccc(Nc2cc(-c3ccc(F)cc3)n[nH]2)c1` [GW824645A_PKIS2], the potency estimated from few doses in [1] (setting [31]) was 342 nM.

Regarding `C[C@@H](Oc1cc(-n2cnc3cc(-c4cnn(C)c4)ccc32)sc1C(N)=O)c1ccccc1Cl` [GSK580432A], the potency estimated from few doses in [1] (setting [32]) was 1300 nM; in assay [11], 1610 nM; in assay [12] it was 129 nM; in assay [13], 1040 nM; in [14], 598 nM; in [15], 525 nM. Besides, the results for the potency estimated from few doses in assay [16] and in assay [17] were 615 nM and 160 nM, respectively.

On to `CC(C)c1ccc2c(c1)NC(=O)/C2=N/Nc1ccc(S(N)(=O)=O)cc1` [GW300653X], for which the potency estimated from few doses in assay [1] (setting [31]) was 716 nM.

Consider `C/C(Nc1ccc(S(N)(=O)=O)cc1)=C1/C(=O)Nc2ccccc21` [GW335962X], for which the values for the potency estimated from few doses in assay [1] (setting [32]), in assay [18] (setting [32]) and in [19] (setting [32]) were 524 nM, 629 nM and 2260 nM, respectively.

On to `Cn1nc(-c2ccc(NC(=O)Nc3ccc4ccccc4c3)c(F)c2)c2cnc(NCCN3CCOCC3)nc21.O=C(O)C(F)(F)F` [SB-750250-M], for which, in assay [20] (CATDS: 1), the potency estimated from few doses was 1800 nM.

As for `O=C1Nc2ccccc2/C1=C/Nc1ccc(-n2cncn2)cc1` [GW301789X], the potency estimated from few doses in assay [1] (compound concentrations: 100 nM and 1000 nM (sheet 'Samples'), CATDS: 0.22267825375754199) was 1370 nM; in [18] (compound concentrations: 100 nM and 1000 nM (sheet 'Samples'), CATDS: 0.63148030600185001), 176 nM; in assay [19] (compound concentrations: 100 nM and 1000 nM (sheet 'Samples'), CATDS: 0.21425546336559301), 1520 nM; in assay [4] (CATDS: 0.19017518811714801) it was 2180 nM.

In the case of `COc1cc2c(cc1Nc1nc(N3CCc4ccccc43)c3cc[nH]c3n1)N(C(=O)CN(C)C)CC2` [GSK2186269A], the potency estimated from few doses is 915 nM in assay [21], 959 nM in [22], 493 nM in [23] and 1130 nM in assay [24].

For the compound `Cl.Cn1c(=O)c(Oc2ccc(F)cc2F)cc2cnc(NC(C)(C)CO)nc21` [RO3305411-001], the potency estimated from few doses in assay [20] (CATDS: 0.10743943329960801) is 1390 nM; in assay [25], 1100 nM; in assay [26] it was 1550 nM; in [27], 21.6 nM; in assay [28] it was 640 nM; in [29] it was 16.8 nM. Also, the potency estimated from few doses in assay [30] is 1590 nM.
